Measured values from PubChem BioAssay (EPA / NIEHS).
Activity calls are given as the source filed them. The calls were made as follows: active = hit-call score of the fitted dose curve at least 0.9, where 1 is the maximum; inactive = score below 0.9.

Experiment: CEETOX_H295R_PROG: CeeTox H295R High-throughput Steroidogenesis Assay for Progesterone (PROG) (AID 2283442);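 as to AC50: human H295R adrenal cells primed with 10 µM forskolin before dosing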
Conditions: actives raise or lower the signal
Method: CEETOX_H295R is a cell-based, multiplexed-readout assay that uses H295R, a human adrenal gland cell line, with measurements taken at 48 hours after chemical dosing in a 96-well plate.CEETOX_H295R_PROG is one of 23 assay component(s) measured or calculated from the CEETOX_H295R assay. It is designed to make measurements of hormone induction, a form of inducible reporter, as detected with absorbance signals by HPLC-MS-MS technology.Data from the assay component CEETOX_H295R_PROG was analyzed into 1 assay endpoint. This assay endpoint, CEETOX_H295R_PROG, was analyzed with bidirectional fitting relative to DMSO as the negative control and baseline of activity. Using a type of inducible reporter, gain or loss-of-signal activity using HPLC-MS-MS was used to understand synthesis of Progesterone in H295R cell line at 48hr of chemical exposure. To generalize the intended target to other relatable targets, this assay endpoint is annotated to the steroid hormone intended target family, where the subfamily is progestagens.
Cell culture and media preparation procedures were conducted in accordance with OECD Test No. 456 guidelines, with minor modifications. H295R cells (ATCC CRL-2128) were expanded for 5 passages and frozen in batches in liquid nitrogen. Prior to the steroidogenesis assay, H295R cells were thawed and passed at least 4 times. The maximum passage was 10. Cells were maintained in a 1:1 mixture of DMEM/F12 supplemented with 5ml/L ITS+ Premix (BD Bioscience) and 12.5 ml/L Nu-Serum (BD Bioscience). After seeding cells into 96-well plates at 50-60% confluency, cells were allowed to adhere overnight. Prior to chemical testing, culture medium was replaced with 175 uL medium containing 10 uM forskolin to stimulate steroidogenesis for 48 hours. Following prestimulation, forskolin medium was replaced with medium containing test chemical solubilized in DMSO (ensuring a final concentration of 0.1% DMSO). Test chemicals were incubated for 48 hours, then the medium was removed and split into 2 vials containing approximately 75uL each, and stored at -80 C prior to hormone analysis. For steroid quantification, media samples were shipped to OpAns, LLC (Durham, NC) on dry ice, and samples were thawed to room temperature prior to liquid-liquid extraction. Steroid hormones were extracted from media samples using methyl tertbutyl ether (MTBE). An extra derivatization with dansyl chloride was included for estrogen (estrone and estradiol) detection only. Steroid hormones were separated by HPLC, eluted using a reverse phase C18 gradient with electrospray positive ionization, followed by quantification by tandem mass spectrometry (MS/MS). Data were acquired on a MassHunter Workstation Acquisition version B03.01 (Agilent Technologies, Inc.) and processed using MassHunter Quantitative Analysis for QQQ. Accuracy was determined for each hormone analyte from 3 standards to determine upper and lower limits of quantification (ULOQ and LLOQ, respectively) using a 7-point standard curve. Precision and accuracy of the extraction and quantification methods were calculated as the percent relative standard deviation (%RSD) of the spiked standards and percent spiked standard recovered, respectively. The goal was to achieve 100% accuracy (i.e., recover all spiked-in standard at quantification with minimal loss during run time) and good precision (i.e., have %RSD <15% to ensure reproducibility). Test medium was removed following chemical exposure, and cell viability was evaluated in the same wells by MTT. MTT procedures were as follows: after removal of test medium, 500 uL of 0.5 mg/ml of 3-[4,5-dimethylthiazol-2-y]2,5-diphenyltetrazoliumbromide solution was added to the cells. Following a 4-hour incubation at 37 C and 5% CO2 to allow formazan-crystal formation, the MTT solution was removed and blue formazan salt crystals were solubilized using 500uL anhydrous isopropanol with shaking for 20 minutes. Absorbance was read at 570 and 650nm using a Packard Fusion microplate reader. […]

SMILES | outcome | AC50
O=C(Nc1ccccc1SSc1ccccc1NC(=O)c1ccccc1)c1ccccc1 | inactive | –
CCOC(=O)Cc1cccc2ccccc12 | – | 24.9 µM (active)
COCc1c(C(C)C)nc(C(C)C)c(/C=C/[C@@H](O)C[C@@H](O)CC(=O)O)c1-c1ccc(F)cc1 | – | 0.0067 µM (active)
C#CC1(O)CC[C@H]2[C@@H]3CCC4=CCCC[C@@H]4[C@H]3CC[C@@]21C (stereo partly specified) | inactive | –
COC(=O)c1c(C)cc(O)c(C)c1O | – | 59.5 µM (active)
O=C(C=Cc1ccccc1)OCc1ccccc1 | – | 14.6 µM (active)
CCCCC/C=C\CCC=O | inactive | –
Oc1ccc(Cl)cc1Cc1cc(Cl)ccc1O | inactive | –
Cc1ccc(C(C)c2ccc(C)c(C)c2)cc1C | – | 40.9 µM (active)
COc1ccc2nc(N)sc2c1 | – | 22.4 µM (active)
CCCCNc1ccc(NCCCC)c2c1C(=O)c1ccccc1C2=O | – | 0.208 µM (active)
CN(C)c1ccc(C(=N)c2ccc(N(C)C)cc2)cc1 | inactive | –
C=COCCCC | inactive | –
S=C(NC1CCCCC1)NC1CCCCC1 | inactive | –
CCCCCCCCCCCCCOP(=O)(O)O | inactive | –
CO[Si](CCC1CCC2OC2C1)(OC)OC (stereo unspecified) | inactive | –
